We go through 15 compounds from PubChem BioAssay (NCI).

Holding throughout (experiment): NCI-60 one-dose screen, 48 h (100 = growth as untreated, 0 = no growth, -100 = all killed)
Conditions in all cases: 10 µM unless noted

Test [1] relates to T-47D breast.
Test [2] concerns BT-549 breast.
Test [3] relates to MDA-MB-435 melanoma.
In test [4] the test system is SW-620 colon.
Test [5] concerns MCF7 breast.
Test [6] has as its system HCT-116 colon.
Test [7] deals with HCC-2998 colon.
Test [8] has as its system KM12 colon.

The panel holds about 83,000 compounds, 20% with a hit somewhere; the sample as a whole holds those more often.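 Negative percent growth values reflect cell death: -40 means 40% of the cells present at the start died, and -100 means all died.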 A number with no mark means an inactive call. Activity calls are given as the source filed them. The calls were made as follows: active = growth percent below 10; inactive = the rest.

In the case of `O=C(c1ccc(Cl)cc1)N1CCN(c2ccnc3cc(Cl)ccc23)CC1`, the growth is 58% in test [1]; 106% in test [2]; 97.5% in test [3]; 104% in test [4]; 83.7% in test [5]; 81.5% in test [6]. Further, the growth was 108% in test [7] and 94.9% in test [8].

For the compound `C=C(C)[C@@H]1CC[C@]2(C(=O)N3CCN(C)CC3)CC[C@]3(C)[C@H](CC[C@@H]4[C@@]5(C)CC(=C/c6ccncc6)/C(=N/O)C(C)(C)[C@@H]5CC[C@]43C)[C@@H]12`, the growth was 71.9% in test [1]; 82.7% in test [2]; 86.6% in test [3]; 72.8% in test [4]; 66.8% in test [5]; 56.1% in test [6]. Besides, the growth is 82.7% in test [7] and 72.1% in test [8].

Regarding `O=[N+]([O-])c1ccc(N/N=C(/C(=N/Nc2ccc([N+](=O)[O-])cc2)c2ccccc2)c2ccccc2)cc1`, the growth in test [1] was 88.8%; in test [2] it was 102%; in test [3], 86.4%; in test [4] it was 47.6%; in test [5] it was 60.2%; in test [6] it was 51.7%. In addition, the growth in test [7] is 105%; in test [8], 106%.

Consider `Clc1ccc(Nc2nnc(COc3ccccc3)c3ccccc23)cc1`, for which the growth in test [1] was -5.86% (active); in test [2], -9.97% (active); in test [3], -3.33% (active); in test [4], 15.4%; in test [5], 1.31% (active); in test [6], 1.21% (active). Further, the growth in test [7] was 8.55% (active); in test [8], 0.179% (active).

As for `CN([O-])c1nc(N(C)[O-])nc(N2CCOCC2)n1.CN([O-])c1nc(N(C)[OH2+])nc(N2CCOCC2)n1.[Fe+3]`, the growth in test [1] is 93% [100 µM]; in test [2], 85.8% [100 µM]; in test [3], -30.5% [100 µM] (active); in test [4], 58.3% [100 µM]; in test [5] it was 90.1% [100 µM]; in test [6] it was 65.8% [100 µM]. In addition, the growth in test [7] was 114% [100 µM]; in test [8], 33.6% [100 µM].

Take `Cc1ccc(CNc2ccc(Cl)cc2NCc2ccc(C)c(O)c2)cc1O`: the growth in test [1] was 11.3%; in test [2] it was 39.9%; in test [3], 30.9%; in test [4], 25.9%; in test [5] it was 9.21% (active); in test [6], 24.4%. Also, the growth in test [7] is 22.7%; in test [8], -1.46% (active).

As to `O=C1Nc2ccccc2/C1=C\c1nc(-c2ccccc2F)n2ccccc12`, the growth in test [1] is 21.2%; in test [2] it was 24.5%; in test [3], 44.1%; in test [4], 26.2%; in test [5], 27.8%; in test [6], -36.4% (active). Moreover, the results for the growth in test [7] and in test [8] were 86.1% and 34.4%, respectively.

`COc1cccc(/C=C/C(=O)c2cc3c(N)c(C(=O)Nc4ccccc4)sc3nc2C)c1`: the growth in test [1] was 33%; in test [2], 30.3%; in test [3], -6.91% (active); in test [4], 0.132% (active); in test [5], 7.88% (active); in test [6], 14.9%. Further, the growth in test [7] was -37% (active); in test [8], 17.6%.

For `N#Cc1cccc(NC(=O)c2oc3ccccc3c2-c2cnn(-c3ccccc3)c2)c1`, the growth in test [1] is 49.6% [50 µM]; in test [2], 72.5% [50 µM]; in test [3], 97.9% [50 µM]; in test [4] it was 89% [50 µM]; in test [5], 57.3% [50 µM]; in test [6], 70.9% [50 µM]. In addition, the results for the growth in test [7] and in test [8] were 71.1% [50 µM] and 81.5% [50 µM], respectively.

Regarding `C=C1C(=O)O[C@H]2[C@H]1CC/C(COC(=O)N[C@H]1C[C@H](O[C@H]3C[C@](O)(C(=O)CO)Cc4c(O)c5c(c(O)c43)C(=O)c3c(OC)cccc3C5=O)O[C@@H](C)[C@H]1O)=C\CC[C@@]1(C)O[C@@H]21`, the growth in test [1] is 29.7%; in test [2] it was 22.7%; in test [3], 66%; in test [4], 1.42% (active); in test [5], 12.1%; in test [6], 7.69% (active). The growth is 99.3% in test [7] and 90.1% in test [8].

Take `CCCCNC(=O)Oc1ccc(/C(=C(/CC)Cc2ccccc2)c2ccc(OCCN3CCCCCC3)cc2)cc1`: the growth in test [1] is -24.9% (active); in test [2] it was 87.3%; in test [3], 61.5%; in test [4] it was 25.1%; in test [5], 0.876% (active); in test [6], -76.3% (active). Also, the growth was 34% in test [7] and 37.5% in test [8].

On to `Cc1c(-c2nc3ccc(F)cc3c(=O)[nH]2)c2ccccc2n1C`, for which the growth in test [1] was 36.1%; in test [2], 43.8%; in test [3], -38.8% (active); in test [4], 16.1%; in test [5], 19.1%; in test [6], 25.1%. For the same compound, the growth in test [7] was 53%; in test [8] it was 22%.

Consider `O=C(Nc1cc(Cl)ccc1O)c1ccc(Nc2ccnc(C(F)(F)F)c2)cc1`, for which the growth is 4.61% (active) in test [1]; 34.5% in test [2]; 51.9% in test [3]; 40.2% in test [4]; 22.3% in test [5]; 16% in test [6]. The growth was 35.1% in test [7] and 22.4% in test [8].

`O=C(/C=C/c1ccc(Cl)cc1)c1cccc(Nc2nc(Nc3ccccc3)nc(Nc3ccccc3)n2)c1`: the growth was 55.6% in test [1]; 118% in test [2]; 102% in test [3]; 98.8% in test [4]; -16.9% (active) in test [5]; 29.5% in test [6]. For the same compound, the figures for the growth in test [7] and in test [8] were 88.8% and 86%, respectively.

`O=C(CCC(=O)N/N=C/c1ccccc1O)N/N=C/c1ccccc1O`: the growth in test [1] is 51.5%; in test [2], 76.5%; in test [3], 64.8%; in test [4], 44.8%; in test [5] it was 39.9%; in test [6] it was 25.9%. Besides, the growth in test [7] is 46%; in test [8], 33%.
